Measured values from the supplement of paper PMC10338343.
± gives the standard deviation. In all, about 8,200 sequences were measured (“pre-steady-state target cleavage rate”: median about 0.024, highest 2% from about 1.3 on). The list comes from a sample in which the highest values are over-represented; it also holds similar and randomly drawn sequences.

Test system: MIWI (PIWIL1) piRISC loaded with L1MC piRNA (30 nt)
Assay: pre-steady-state target cleavage rate (min^-1); MIWI and MILI are mouse PIWI proteins and EfPiwi is from a freshwater sponge; tags in brackets are library labels; higher = faster piRNA-guided slicing of the target
Conditions: guide: L1MC piRNA 5'p-UAACUAAAUACUAUGCAAGCUGUAGGUCCU
How it was run: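 Cleave-'n-Seq: a transcribed, DNA-blocked target RNA library (0.1 nM) was mixed with 1 nM active affinity-purified piRISC carrying one synthetic guide, with or without 500 nM GTSF1 partner protein, in HEPES–potassium acetate buffer at 33 °C for 0–8 or 0–960 min. Uncleaved targets were sequenced and normalised to depth and to weakly complementary targets. Three trials were pooled, and k3 was capped at 0.0001 min^-1. The pre-steady-state cleavage rate came from a burst-and-steady-state fit.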

[1] = auxiliary factor: 500 nM mouse GTSF1
[2] = auxiliary factor: none (no GTSF1)

Row | Sequence | pre-steady-state target cleavage rate [1] | pre-steady-state target cleavage rate [2]
1 | UCCACCUACAGCUUGCAUAGUAAAUAGUUA | 0.426 ± 0.039 | 0.00722 ± 0.0018
2 | UGACCUACAGCUUGCAUAGUAUUUAGUUA | 1.57 ± 0.061 | 0.0842 ± 0.016
3 | UCCUCCUACAGCUUGGUUAGUAUUUAGUAA | 0.523 ± 0.043 | 0.00502 ± 0.0015
4 | UCCUGGUACAGCUUGCAUAGUUUUUAGAUA | 0.136 ± 0.043 | 0.00988 ± 0.0027
5 | UCCUGGAACAGCUUGCUUAGUAUUUAGUUA | 1.14 ± 0.053 | 0.0404 ± 0.0098
6 | UCCUGGAUGUCCUUGCAUAGUAUAUUAGUUA | 0.025 ± 0.0089 | –
7 | UGGACCUACAGCAUGCAUAGUAUUUAGAAA | 0.5 ± 0.061 | 0.00651 ± 0.0026
8 | UGGACCUACAGCUUGCAUAGUAUUUAGUAA | 1.11 ± 0.064 | 0.0627 ± 0.014
9 | UCGACCUACCGCUUGCAUAGUAUUUAGUUA | 1.64 ± 0.069 | 0.0745 ± 0.015
10 | UCCACCUACAGCUUGCAUAGUAUUUAGGUA | 0.3 ± 0.054 | 0.00404 ± 0.0029
11 | UGGACCUAGAGCUUGCUUAGUAUUUAGUUA | 1.18 ± 0.095 | 0.0321 ± 0.0069
12 | UGGACCAACAGCUUGCAUAGUAUUUAGUUA | 1.35 ± 0.047 | 0.0769 ± 0.013
13 | UGGUCCUACAGCAUGCAUAGUAUUUAGUUA | 1.19 ± 0.061 | 0.0657 ± 0.014
14 | UCCUGCUACAGCUUGCAUAGUCUUUAGUUA | 0.279 ± 0.034 | 0.0195 ± 0.0047
15 | UCGAUCUACAGCUUGCAUAGUAUUUAGUUA | 1.61 ± 0.05 | 0.072 ± 0.013
16 | UCCACCUACAGCUUCCAUAGAAUUUAGUUA | 0.0393 ± 0.015 | –

Row | Sequence | pre-steady-state target cleavage rate [1] | pre-steady-state target cleavage rate [2]
17 | UCCACGAUCAGCUUGCAUAGUAUUUAGUAA | 1.09 ± 0.079 | 0.0387 ± 0.009
18 | UGGACCUAACAGCUUGCAUAGUAUUUAGUUA | 1.33 ± 0.061 | 0.0609 ± 0.01
19 | UCCUGGAACAGCGUUGCAUAGUAUUUAGUUA | 0.939 ± 0.055 | 0.0303 ± 0.0056
20 | UCCUGGAACAUGCUUGCAUAGUAUUUAGUUA | 0.696 ± 0.028 | 0.0566 ± 0.011
21 | UCCACCUACAGCUACGAUAGUAUUUAGUUA | 0.121 ± 0.016 | –
22 | UCCUGGAUGUCCUUGCAUAGUAUUUAGUCA | 0.0473 ± 0.011 | 0.00568 ± 0.0021
23 | UCCUGGUACAGCUUGCAAAGUAUUAAGUUA | 0.35 ± 0.049 | 0.0147 ± 0.0043
24 | UCCUCCUACAGCUCUGCAUAGUAUUUAGUUA | 1.03 ± 0.044 | 0.0182 ± 0.0041
25 | UCCUGGUACAGUUUGCAUAGUAUUUAGUUA | 0.706 ± 0.044 | 0.0392 ± 0.0063
26 | UCCACCUUCAGGUUGCAUAGUAUUUAGUUA | 0.817 ± 0.1 | 0.0279 ± 0.0047
27 | UCCACCUACAGUUUGCAUAGUAUUUAGUUA | 0.892 ± 0.072 | 0.0474 ± 0.0076
28 | UCCUGCUACAGCUUGCAUAGUAUAUACUUA | 0.111 ± 0.017 | 0.00755 ± 0.0036
29 | UCCUGGAACAGCUUGCAUAGUAUUUAAGUUA | 0.549 ± 0.034 | 0.0597 ± 0.014
30 | UCCUGGAACAGCUUCCAUAGUAUUUAGAAA | 0.00998 ± 0.0048 | –
31 | AGGUGGUACAGCUUGCAUAGUAUUUAGAAA | 0.19 ± 0.044 | 0.00559 ± 0.0016
